According to the supplement of paper PMC10127200:
Counter-ions that a name gives are not always drawn.

How the values were obtained:
Assay in all cases: Euclidean distance of Cell Painting phenotypic profile (signed KS, 77 features) to DMSO centroid (dimensionless distance); 5 or 10 uM (library dependent); higher = stronger phenotypic change vs DMSO (phenoactivity)
Conditions in all cases: 48 h
786-O = system: 786-O
Procedure, shortened: (§1)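 Stained cells were imaged confocally at 20X with 9 fields per well, after 48 h of exposure to library compounds at 10 or 5 uM (set by library; 0.1% DMSO final). The cells were five cancer lines and a healthy fibroblast line. From the images, Harmony extracted 77 features, each expressed as a signed Kolmogorov-Smirnov statistic relative to same-plate vehicle wells. Phenoactivity is measured as Euclidean distance to the median vehicle profile, using plate-position-corrected, correlation-weighted profiles averaged across replicates at the top dose.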

A549 = system: A549
Procedure, shortened: as §1

FB = system: FB
Procedure, shortened: as §1

HEPG2 = system: HEPG2
Procedure, shortened: as §1

OVCAR4 = system: OVCAR4
Procedure, shortened: as §1

| Compound | Euclidean distance (786-O) | Euclidean distance (A549) | Euclidean distance (FB) | Euclidean distance (HEPG2) | Euclidean distance (OVCAR4) |
| --- | --- | --- | --- | --- | --- |
| C[C@@H]1C[C@H]2[C@@H]3CCC4=CC(=O)C=C[C@]4(C)[C@@]3(F)[C@@H](O)C[C@]2(C)[C@H]1C(=O)CO [Desoximetasone] | 1.28 | 2.05 | 1.89 | 0.967 | 2.03 |
| Cc1ncc([N+](=O)[O-])n1CC(C)O (stereo not given) [Secnidazole] | 1.02 | 0.496 | 0.982 | 1.12 | 0.655 |
| CN(C)C(=N)NC(=N)N [Metformin HCl] | 1.61 | 0.837 | 1.26 | 0.474 | 1.78 |
| c1ccc(C2CN3CCSC3=N2)cc1 (stereo not given) [Tetramisole HCl] | 1.45 | 0.708 | 1.19 | 1.31 | 1.25 |
| Cc1cc2c(C(N)=O)cccc2n1-c1nc2c(c(NCc3ccccc3)n1)COCC2 | 6.05 | 2.9 | 7.18 | 4.68 | 3.98 |
| CNC(=O)c1cc(COc2nnc(Nc3ccc(Cl)cc3)c3ccoc23)ccn1 [Telatinib] | 1.21 | 0.814 | 2.01 | 1.41 | 1.74 |
| C=C1C(=O)O[C@@H]2/C=C(\C)CC/C=C(\C)CC[C@@H]12 [Costunolide] | 1.27 | 0.924 | 1.01 | 1.29 | 0.93 |
| CCn1cc(C(=O)O)c(=O)c2cnc(N3CCNCC3)nc21 [Pipemidic acid] | 1.47 | 0.855 | 1.02 | 0.639 | 1.13 |
| O=c1[nH]nc2c3c(cccc13)N=C(CN1Cc3ccccc3C1)N2 | 0.985 | 1.29 | 1.31 | 2.35 | 1.42 |
| C[C@]12C=CC(=O)C=C1CC[C@@H]1[C@@H]2C(=O)C[C@@]2(C)[C@H]1CC[C@]2(O)C(=O)CO [Prednisone] | 2.09 | 2.37 | 2.39 | 1.49 | 2.03 |
| CN1c2ccccc2C(=O)N2CCc3c([nH]c4ccccc34)C21 (stereo in doubt) [Evodiamine] | 2.67 | 2.85 | 1.59 | 2.03 | 1.81 |
| COC(=O)CCc1ccc(OCC(O)CNC(C)C)cc1 (stereo not given) [Esmolol HCl] | 0.978 | 0.415 | 0.525 | 0.386 | 1.12 |
| O=C(Nc1ccc(OC(F)(F)Cl)cc1)c1cnc(N2CC[C@@H](O)C2)c(-c2cc[nH]n2)c1 [Asciminib (ABL001)] | 1.54 | 1.72 | 1.32 | 1.2 | 1.39 |
| Oc1ncnc2[nH]ncc12 [Allopurinol] | 1.04 | 0.955 | 1.01 | 0.506 | 1.21 |
| NC(=O)c1ncn([C@@H]2O[C@H](CO)[C@@H](O)[C@H]2O)c1O [Mizoribine] | 1.26 | 0.927 | 0.917 | 0.657 | 0.855 |
| CC1CCC(C(C)C)C(O)C1 (single isomer, unassigned; (-)) [(-)-Menthol] | 0.7 | 0.703 | 0.797 | 0.699 | 0.955 |
| COC(=O)C1=C(C#N)NC(C)=C(C(=O)OC(C)C)C1c1cccc([N+](=O)[O-])c1 (stereo not given) [Nilvadipine] | 1.2 | 0.818 | 1.19 | 0.907 | 1.34 |
| CC1(C)C[C@@H]1C(=O)N/C(=C\CCCCSC[C@H](N)C(=O)O)C(=O)O [Cilastatin] | 0.899 | 0.574 | 1.49 | 0.578 | 0.796 |
| CCC(=O)NCC[C@@H]1CCc2ccc3c(c21)CCO3 [Ramelteon] | 1.15 | 0.978 | 0.887 | 1.02 | 1.07 |
| O=C(O)c1cc(O)c2c(c1)[C@H]([C@H]1c3cc(C(=O)O)cc(O)c3C(=O)c3c(O[C@@H]4O[C@H](CO)[C@@H](O)[C@H](O)[C@H]4O)cccc31)c1cccc(O[C@@H]3O[C@H](CO)[C@@H](O)[C@H](O)[C@H]3O)c1C2=O [Sennoside A] | 0.91 | 0.674 | 1.07 | 0.438 | 1.12 |
| Nc1nc(N)c2nc(-c3ccccc3)c(N)nc2n1 [Triamterene] | 1.01 | 2.17 | 1.13 | 1.45 | 1.29 |
| CC(C)(Cc1ccc2ccccc2c1)NC[C@@H](O)COc1cccc(Cl)c1C#N | 1.35 | 1.64 | 1.06 | 1.77 | 1.45 |

| Compound | Euclidean distance (786-O) | Euclidean distance (A549) | Euclidean distance (FB) | Euclidean distance (HEPG2) | Euclidean distance (OVCAR4) |
| --- | --- | --- | --- | --- | --- |
| C=CC(=O)N1CC/C(=C\c2ccc(F)c([N+](=O)[O-])c2)C(=O)/C(=C/c2ccc(F)c([N+](=O)[O-])c2)C1 | 6.18 | 5.03 | 5.74 | 5.06 | 6.21 |
| OCCOCCN1CCN(C2=Nc3ccccc3Sc3ccccc32)CC1 [Quetiapine] | 0.8 | 0.671 | 0.864 | 1.02 | 0.901 |
| CC(C)(C)NC[C@H](O)COc1nsnc1N1CCOCC1 [Timolol Maleate] | 1.22 | 0.771 | 0.609 | 0.591 | 1.76 |
| CCOC(=O)c1ncn2c1CN(C)C(=O)c1cc(F)ccc1-2 [Flumazenil] | 1.08 | 0.73 | 1.11 | 0.383 | 0.959 |
| Cn1ccnc1S [Methimazole] | 1.71 | 1.61 | 2.81 | 1.08 | 2.25 |
| C=C1CC[C@@H]2[C@](C)(CO)[C@H](O)CC[C@@]2(C)[C@@H]1C/C=C1/C(=O)OC[C@H]1O [Andrographolide] | 2.41 | 1.6 | 1.96 | 1.62 | 1.67 |
| CCOC(=O)N[C@@H]1CC[C@@H]2[C@@H](C1)C[C@H]1C(=O)O[C@H](C)[C@H]1[C@H]2/C=C/c1ccc(-c2cccc(F)c2)cn1 [Vorapaxar] | 1.81 | 1.29 | 2.37 | 1.49 | 1.31 |
| CC1(C)S[C@@H]2[C@H](NC(=O)[C@H](NC(=O)N3CCNC3=O)c3ccccc3)C(=O)N2[C@H]1C(=O)O [Azlocillin sodium salt] | 0.826 | 0.805 | 1.08 | 0.67 | 1.47 |
| CCc1nc(N)nc(N)c1-c1ccc(Cl)cc1 [Pyrimethamine] | 1.19 | 3.4 | 0.96 | 1.83 | 2.25 |
| CCCNC(=O)NS(=O)(=O)c1ccc(Cl)cc1 [Chlorpropamide] | 1.01 | 0.601 | 0.968 | 0.632 | 1.99 |
| CCOCCn1c(N2CCCN(C)CC2)nc2ccccc21 [Emedastine] | 0.676 | 0.686 | 0.988 | 0.905 | 0.553 |
| CN[C@@H](C)C(=O)N[C@H](C(=O)N1CCC[C@H]1c1nc(C(=O)c2ccc(F)cc2)cs1)C1CCCCC1 | 1.14 | 1.17 | 1.22 | 1.51 | 2.13 |
| CCOC(=O)[C@H](CCc1ccccc1)N[C@H]1CCc2ccccc2N(CC(=O)O)C1=O [Benazepril] | 0.912 | 0.486 | 0.851 | 0.54 | 1.04 |
| CC1(C)[C@@H](O[C@H]2O[C@H](C(=O)O)[C@@H](O)[C@H](O)[C@H]2O[C@@H]2O[C@H](C(=O)O)[C@@H](O)[C@H](O)[C@H]2O)CC[C@]2(C)[C@H]3C(=O)C=C4[C@@H]5C[C@@](C)(C(=O)O)CC[C@]5(C)CC[C@@]4(C)[C@]3(C)CC[C@@H]12 [Glycyrrhizin (Glycyrrhizic Acid)] | 1.52 | 0.67 | 1.38 | 0.607 | 1.47 |
| COc1ccc2[nH]c([S@@+]([O-])Cc3ncc(C)c(OC)c3C)nc2c1 [Esomeprazole sodium] | 0.925 | 0.792 | 0.681 | 1.32 | 0.926 |
| Nc1ccc(S(=O)(=O)Nc2ccccn2)cc1 [Sulfapyridine] | 0.73 | 1.12 | 0.894 | 0.884 | 1.27 |
| CC1=C(/C=C/C(C)=C/C=C/C(C)=C/C(=O)O)C(C)(C)CCC1 [Tretinoin] | 1.24 | 1.29 | 2.68 | 1.21 | 1.18 |
| CN1[C@@H]2CC[C@H]1C[C@@H](OC(=O)c1c[nH]c3ccccc13)C2 [Tropisetron HCl] | 0.839 | 1.16 | 1.16 | 0.825 | 0.93 |
| CNC(=O)c1ccc(Nc2ncc(C(F)(F)F)c(NCc3nccnc3N(C)S(C)(=O)=O)n2)cc1 | 1.58 | 1.6 | 2.06 | 0.842 | 1.85 |
| CC(C)(C)CC(C)(C)c1ccc(O)c(Cc2ccc(Cl)cc2Cl)c1 [Clofoctol] | 1.64 | 1.84 | 1.21 | 0.886 | 1.7 |
| Nc1nc2cc(-c3ccc4ncc(C(=O)N5CCOCC5)n4c3)ccc2o1 [Serabelisib (INK-1117.MLN-1117.TAK-117)] | 1.02 | 1.76 | 2.6 | 1.39 | 1.61 |
